According to the supplement of paper PMC8728848:
Many of the other results were omitted from the sample, so the strongest signals are more common in it than they were.

What was measured:
Test in all cases: glycan array binding signal (z-score within array); higher = stronger binding
Settings in all cases: glycan notation: IUPAC condensed, linker removed
Gal3S(b1-4)Glc = biological target: Gal3S(b1-4)Glc
Outline: (§1)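 The Consortium for Functional Glycomics database supplied 3228 glycan arrays, of which those lacking an available protein sequence were dropped. The binding signal, a within-array Z-score, was averaged across arrays of the same protein sequence and across linkers. Negative scores can be read as non-binding.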

[1] = biological target: Gal3S(b1-4)[Fuc(a1-3)]GlcNAc6S
Outline: as §1

[2] = biological target: GalNAc(b1-3)Gal(a1-4)Gal(b1-4)GlcNAc(b1-3)Gal(b1-4)Glc
Outline: as §1

GalNAc(b1-4)Gal(b1-4)Glc = biological target: GalNAc(b1-4)Gal(b1-4)Glc
Outline: as §1

[3] = biological target: GlcNAc(b1-2)Man(a1-3)[GlcNAc(b1-2)Man(a1-6)]Man(b1-4)GlcNAc(b1-4)[Fuc(a1-6)]GlcNAc
Outline: as §1

[4] = biological target: GlcNAc(b1-2)[GlcNAc(b1-6)]Man(a1-6)[GlcNAc(b1-2)Man(a1-3)]Man(b1-4)GlcNAc(b1-4)GlcNAc
Outline: as §1

[5] = biological target: GlcNAc(b1-3)Gal(b1-4)GlcNAc(b1-2)[GlcNAc(b1-3)Gal(b1-4)GlcNAc(b1-6)]Man(a1-6)[GlcNAc(b1-3)Gal(b1-4)GlcNAc(b1-2)Man(a1-3)]Man(b1-4)GlcNAc(b1-4)GlcNAc
Outline: as §1

[6] = biological target: GlcNAc(b1-3)Gal(b1-4)GlcNAc(b1-3)Gal(b1-4)GlcNAc(b1-3)GalNAc
Outline: as §1

[7] = biological target: Man(a1-3)[Man(a1-6)]Man(b1-4)GlcNAc(b1-4)GlcNAc
Outline: as §1

[8] = biological target: Man(a1-3)[Man(a1-6)]Man(b1-4)GlcNAc(b1-4)[Fuc(a1-6)]GlcNAc
Outline: as §1

[9] = biological target: Neu5Ac(a2-3)Gal(b1-3)GlcNAc(b1-2)Man
Outline: as §1

[10] = biological target: Neu5Ac(a2-3)Gal(b1-3)GlcNAc(b1-6)GalNAc
Outline: as §1

[11] = biological target: Neu5Ac(a2-3)Gal(b1-3)[Fuc(a1-4)]GlcNAc
Outline: as §1

[12] = biological target: Neu5Ac(a2-3)Gal(b1-3)[Fuc(a1-4)]GlcNAc(b1-3)Gal(b1-3)[Fuc(a1-4)]GlcNAc
Outline: as §1

[13] = biological target: Neu5Ac(a2-3)Gal(b1-4)GlcNAc(b1-2)[Neu5Ac(a2-3)Gal(b1-4)GlcNAc(b1-6)]Man(a1-6)[Neu5Ac(a2-3)Gal(b1-4)GlcNAc(b1-2)Man(a1-3)][GlcNAc(b1-4)]Man(b1-4)GlcNAc(b1-4)GlcNAc
Outline: as §1

[14] = biological target: Neu5Ac(a2-3)Gal(b1-4)GlcNAc(b1-3)Gal(b1-4)GlcNAc(b1-2)Man(a1-3)[Neu5Ac(a2-3)Gal(b1-4)GlcNAc(b1-3)Gal(b1-4)GlcNAc(b1-2)Man(a1-6)]Man(b1-4)GlcNAc(b1-4)GlcNAc
Outline: as §1

[15] = biological target: Neu5Ac(a2-3)Gal(b1-4)[Fuc(a1-3)]GlcNAc(b1-3)GalNAc
Outline: as §1

[16] = biological target: Neu5Ac(a2-3)Gal6S(b1-4)GlcNAc
Outline: as §1

[17] = biological target: Neu5Ac(a2-3)Gal6S(b1-4)[Fuc(a1-3)]GlcNAc
Outline: as §1

[18] = biological target: Neu5Ac(a2-3)[Neu5Ac(a2-6)]GalNAc
Outline: as §1

[19] = biological target: Neu5Ac(a2-6)Gal(b1-4)GlcNAc(b1-2)Man(a1-3)[GlcNAc(b1-4)][Neu5Ac(a2-6)Gal(b1-4)GlcNAc(b1-2)Man(a1-6)]Man(b1-4)GlcNAc(b1-4)GlcNAc
Outline: as §1

[20] = biological target: Neu5Ac(a2-6)Gal(b1-4)GlcNAc(b1-2)Man(a1-3)[Neu5Ac(a2-6)Gal(b1-4)GlcNAc(b1-2)Man(a1-6)]Man(b1-4)GlcNAc(b1-4)GlcNAc
Outline: as §1

[21] = biological target: Neu5Ac(a2-6)Gal(b1-4)GlcNAc(b1-2)Man(a1-6)[Gal(b1-4)GlcNAc(b1-2)Man(a1-3)]Man(b1-4)GlcNAc(b1-4)GlcNAc
Outline: as §1

[22] = biological target: Neu5Ac(a2-6)Gal(b1-4)GlcNAc(b1-2)[Neu5Ac(a2-6)Gal(b1-4)GlcNAc(b1-4)]Man(a1-3)[GlcNAc(b1-4)][Neu5Ac(a2-6)Gal(b1-4)GlcNAc(b1-2)[Neu5Ac(a2-6)Gal(b1-4)GlcNAc(b1-6)]Man(a1-6)]Man(b1-4)GlcNAc(b1-4)GlcNAc
Outline: as §1

[23] = biological target: Neu5Ac(a2-8)Neu5Ac(a2-3)[GalNAc(b1-4)]Gal(b1-4)Glc
Outline: as §1

[24] = biological target: Neu5Ac9Ac(a2-6)Gal(b1-4)GlcNAc
Outline: as §1

[25] = biological target: Neu5Gc(a2-6)Gal(b1-4)GlcNAc
Outline: as §1

B1: Arath Fbox (Arabidopsis thaliana), NP_178341.1 (protein)
chain: EFTWGRKRRVKSESSPFDSFPEDCISYIISFTNPRDACVAATVSKTFESTVKSDIIWEKFLPADYESLIPPSRVFSSKKELYFSLCNDPVLFDDDKKSVWLEKASGKRCLMLSAMNLSIIWGDNPQYWQWIPIPESRFEKVAKLRDVCWFEIRGRTNTRVLSPRTRYSAYIVFKGVDKCYGFQNVAIEAAVGVVGQEPSRRLICFSEAIRRGRRNVVKPKQREDGWMEIELGEFFNDGGIMDNDEIEMSALETKQLNRKCGLIIQGIEIRPAKILAAAAASFLEQKLISEEDLNSAVDHHHHHH
- glycan array binding signal (z-score) (Gal3S(b1-4)Glc): 1
- glycan array binding signal (z-score) [1]: 2.7
- glycan array binding signal (z-score) [2]: -0.087
- glycan array binding signal (z-score) (GalNAc(b1-4)Gal(b1-4)Glc): 0.06
- glycan array binding signal (z-score) [3]: 0.585
- glycan array binding signal (z-score) [4]: -0.389
- glycan array binding signal (z-score) [5]: 0.161
- glycan array binding signal (z-score) [6]: -0.761
- glycan array binding signal (z-score) [7]: -0.721
- glycan array binding signal (z-score) [8]: -0.72
- glycan array binding signal (z-score) [9]: -0.092
- glycan array binding signal (z-score) [10]: -0.024
- glycan array binding signal (z-score) [11]: -0.597
- glycan array binding signal (z-score) [12]: 0.221
- glycan array binding signal (z-score) [13]: -0.75
- glycan array binding signal (z-score) [14]: 2.64
- glycan array binding signal (z-score) [15]: 2.69
- glycan array binding signal (z-score) [16]: -0.45
- glycan array binding signal (z-score) [17]: -0.559
- glycan array binding signal (z-score) [18]: -0.205
- glycan array binding signal (z-score) [19]: -0.647
- glycan array binding signal (z-score) [20]: -0.41
- glycan array binding signal (z-score) [21]: 3.21
- glycan array binding signal (z-score) [22]: -0.533
- glycan array binding signal (z-score) [23]: -0.467
- glycan array binding signal (z-score) [24]: -0.681
- glycan array binding signal (z-score) [25]: 2.49
